Hit rate of the full screen: of about 65,000 compounds, about 120 (0.18%) were called active. No stated cut-off is given here; in the data, active means z-score below about -3; inactive means the rest. The full list was thinned out, with actives kept by preference.
What follows are compounds tested against Genome polyprotein (West Nile virus) (UniProt P06935) (assay: inhibitors of WNV NS2B-NS3 protease, primary screen, biochemical, fluorogenic substrate (AID 577)). Settings: fluorogenic substrate Ex360/Em465, hits give low values.
Genome polyprotein (West Nile virus), sequence (P06935 1371-1501 limits assumed): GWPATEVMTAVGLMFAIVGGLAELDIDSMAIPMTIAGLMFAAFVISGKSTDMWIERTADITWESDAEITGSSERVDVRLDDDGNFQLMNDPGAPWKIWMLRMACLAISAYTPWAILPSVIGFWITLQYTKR
Genome polyprotein (West Nile virus), sequence (P06935 1502-1679 limits assumed): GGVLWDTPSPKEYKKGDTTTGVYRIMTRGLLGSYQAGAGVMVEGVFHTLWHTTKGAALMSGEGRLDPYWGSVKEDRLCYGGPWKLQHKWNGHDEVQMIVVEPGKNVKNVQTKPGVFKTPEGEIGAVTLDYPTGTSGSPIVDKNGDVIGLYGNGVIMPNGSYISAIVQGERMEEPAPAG

z-score, inactive:
CC(=O)Nc1cccc2c1[n+]([O-])c(C)c(C)[n+]2[O-] 1.06
Cc1ccc2c(c1)NCC(C(=O)NC1CCC(C)CC1)O2 (stereo not drawn) 0.12
O.O.O.O=S(=O)([O-])OC[C@H]1O[C@@H](O[C@]2(COS(=O)(=O)[O-])O[C@H](OS(=O)(=O)[O-])[C@@H](OS(=O)(=O)[O-])[C@@H]2OS(=O)(=O)[O-])[C@H](OS(=O)(=O)[O-])[C@@H](OS(=O)(=O)[O-])[C@@H]1OS(=O)(=O)[O-].[Al] -0.72
Cn1c(=O)c2[nH]c(NCC3CCCO3)nc2n(-c2ccccc2)c1=O (stereo not drawn) -0.17
Cc1oc(CC(C)C)c(CN2CCCC2)c1C(=O)O 0.09
CCOC(=O)N1CCN(CC(=O)c2ccc3c(c2)CCN3)CC1 -0.8
O=C(Nc1ccccc1N1CCCCC1)c1cccc(F)c1 0.74
COc1ccc(NC(=O)Nc2cccc3cccnc23)cc1 -0.61
CC(=O)c1ccc(NC(=O)N[C@@H](Cc2ccccc2)C(=O)O)cc1 1.38
COc1ccc(CC(=O)Nc2ccc(-c3nnc(-c4ccc(C)cc4)o3)cc2)cc1 0.17
CCOC(=O)N1CCC(NC(=O)c2ccc3nc(N4CCOCC4)sc3c2)CC1 -0.98
Cc1cc(N2CCCC2=O)cc(C)c1S(N)(=O)=O 0.56
c1ccc(-c2cn3cccnc3n2)cc1 1.38
COc1ccc(OC)c(-n2cc3c(=O)n(C)c(=O)n(C)c3c2)c1 0.45
c1ccc(-c2nnc3n2NC(c2ccc4c(c2)OCO4)S3)cc1 (stereo not drawn) -0.39
O=S(=O)(CCc1nc2ccccc2o1)c1ccc(Cl)cc1 0.84
CCOC(=O)N1CCC(NC(=O)C(C)n2c3ccccc3c3cnn(C)c(=O)c32)CC1 (stereo not drawn) -0.72
CCSC1(SCC)N=C(N)C2(C#N)C(c3ccccc3)NC(C)=CC12C#N (stereo not drawn) -1.23
CCOC(=O)c1sc(NC(=O)C(CC)Sc2nccn2C)nc1C (stereo not drawn) 0.77
CCOc1ccccc1Oc1cn[nH]c1-c1ccc(OC)cc1O -0.64
Cc1ccccc1-c1nc(CS(=O)(=O)CC(=O)N2CCc3ccccc3C2)c(C)o1 -0.21
CCC(C(=O)N1CCOCC1)n1c(C(=O)OC)cc2occc21 (stereo not drawn) -1.12
c1ccc(-c2cc(-c3nnc4sc(-c5ccccn5)nn34)[nH]n2)cc1 -1.41
CC(C)Cn1c(CN(Cc2ccccc2)Cc2ccccc2)nc2c1c(=O)n(C)c(=O)n2C 0.14
CC1CCN(Cc2nc3c(c(=O)n(C)c(=O)n3C)n2Cc2cccc3ccccc23)CC1 -0.71
Cc1cccc(-n2c(N)cc(=O)nc2SC(C)C(=O)NC2CCCCC2)c1 (stereo not drawn) -0.09
COCCn1c(CN(Cc2ccccc2)Cc2ccccc2)nc2c1c(=O)n(C)c(=O)n2C 0.73
CCCCOC(=O)NCN1C(=O)C2C3C=CC(C3)C2C1=O (stereo not drawn) 0.28
CCOC1CCCCC1NS(=O)(=O)c1ccc(Cl)cc1 (stereo not drawn) -0.25
CCC(=O)N1CCN=C1SCc1ccc(F)cc1 0.56
C[C@H](NC(=O)NCCc1ccccc1)C(=O)O 0.46
COCc1cc(C)nc(SCC(=O)Nc2cccc(C)c2)c1C#N 1.36
O=C(Nc1ccc2c(c1)OCO2)C1CC(c2c(F)cccc2Cl)=NO1 (stereo not drawn) 1.16
CSc1sc(C)cc1C1C(C#N)=C(N)N(c2cccnc2)C2=C1C(=O)CCC2 (stereo not drawn) 0.7
COc1ccc(CCNC(=O)CSc2nnc(-c3cccc(F)c3)o2)cc1OC 0.62
CCOC(=O)c1ccc(Nc2cc(C)nc3nc(C)nn23)cc1 -0.96
O=C(NCC1CCCO1)C(C(=O)c1ccccc1)n1cc(Cl)ccc1=O (stereo not drawn) -0.94
O=c1[nH][nH]c(=O)c2cc(N3CCCC3)ccc12 0.92
Cc1nnc(SCC(=O)Nn2cnnc2)s1 0.2
CC(C)CNS(=O)(=O)c1ccc(OCC(=O)Nc2ccc3c(c2)OCO3)c(Cl)c1 0.53
CCCCN(CC)C(=O)CN(C)S(=O)(=O)c1cccc2nsnc12 1.67
COC(=O)c1cc(NC2c3ccccc3C(=O)N2c2ccc(Cl)cn2)cc(C(=O)OC)c1 (stereo not drawn) -0.39
COc1ccc(-c2ccc(Nc3ccc(S(=O)(=O)N4CCCC4)cc3)nn2)cc1OC -0.56
COc1ccc(OC)c(S(=O)(=O)Nc2ccccc2F)c1 0.89
O=C(O)C1CC(=O)N(Cc2cccnc2)C1 (stereo not drawn) -0.77
Cn1nc(-c2ccc(N3CCOCC3)c(NC(=O)c3ccccc3)c2)c2ccccc2c1=O -0.07
Cc1noc(C)c1S(=O)(=O)NCCc1ccc(S(N)(=O)=O)cc1 -0.09
COC(=O)c1oc2ccc(Br)cc2c1NC(C)=O 0.25

Source: PubChem BioAssay AID577 (University of Pittsburgh Molecular Library Screening Center, 2007)
